HEK cytotox – kills HEK 293 cells; HEK 293 viability, ATP luminescence (CellTiter-Glo), 48-72 h; Potency, µM (titrated, usually from 115 µM), without a hit: at the top dose activity change, negative = cytotoxicity, actives largely listed as inhibitors; 94,000 compounds, 6.6% hits; note: nearly all actives have a fitted effect of over 60% in size
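CellTiter-Glo luminescence (cellular ATP) was read after 48 or 72 hr of compound exposure at 37 degree Celsius. Cells were HEK 293 plated at 250 cells/well.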
SNCA expr inhib – SNCA gene expression inhibition. 140,000 compounds, 0.17% hits. AID 1671194. Potency, µM (highest dose often 57.2 µM), for inactives: top-dose activity change, negative = inhibition, usual class: inhibitors. HEK-293 SNCA-luciferase knock-in, luminescence, 24 h;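 note: plate controls were DMSO cells for no effect and cell-free wells for full effect; nearly all actives have a fitted effect of over 45% in size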
hNpr1 antagonist – blocks ANP-stimulated signaling of human Npr1 receptor; P16066; HEK293 hNpr1 GloSensor cGMP, ANP-stimulated luminescence; Potency, µM (series often up to 46.3 µM), for inactives: top-dose activity change, negative = inhibition, usual class: inhibitors; 76,000 compounds, 1.6% hits; calls by dose curve; note: nearly all actives have a fitted effect of over 60% in size
Target sequence (P16066 whole entry, looked up): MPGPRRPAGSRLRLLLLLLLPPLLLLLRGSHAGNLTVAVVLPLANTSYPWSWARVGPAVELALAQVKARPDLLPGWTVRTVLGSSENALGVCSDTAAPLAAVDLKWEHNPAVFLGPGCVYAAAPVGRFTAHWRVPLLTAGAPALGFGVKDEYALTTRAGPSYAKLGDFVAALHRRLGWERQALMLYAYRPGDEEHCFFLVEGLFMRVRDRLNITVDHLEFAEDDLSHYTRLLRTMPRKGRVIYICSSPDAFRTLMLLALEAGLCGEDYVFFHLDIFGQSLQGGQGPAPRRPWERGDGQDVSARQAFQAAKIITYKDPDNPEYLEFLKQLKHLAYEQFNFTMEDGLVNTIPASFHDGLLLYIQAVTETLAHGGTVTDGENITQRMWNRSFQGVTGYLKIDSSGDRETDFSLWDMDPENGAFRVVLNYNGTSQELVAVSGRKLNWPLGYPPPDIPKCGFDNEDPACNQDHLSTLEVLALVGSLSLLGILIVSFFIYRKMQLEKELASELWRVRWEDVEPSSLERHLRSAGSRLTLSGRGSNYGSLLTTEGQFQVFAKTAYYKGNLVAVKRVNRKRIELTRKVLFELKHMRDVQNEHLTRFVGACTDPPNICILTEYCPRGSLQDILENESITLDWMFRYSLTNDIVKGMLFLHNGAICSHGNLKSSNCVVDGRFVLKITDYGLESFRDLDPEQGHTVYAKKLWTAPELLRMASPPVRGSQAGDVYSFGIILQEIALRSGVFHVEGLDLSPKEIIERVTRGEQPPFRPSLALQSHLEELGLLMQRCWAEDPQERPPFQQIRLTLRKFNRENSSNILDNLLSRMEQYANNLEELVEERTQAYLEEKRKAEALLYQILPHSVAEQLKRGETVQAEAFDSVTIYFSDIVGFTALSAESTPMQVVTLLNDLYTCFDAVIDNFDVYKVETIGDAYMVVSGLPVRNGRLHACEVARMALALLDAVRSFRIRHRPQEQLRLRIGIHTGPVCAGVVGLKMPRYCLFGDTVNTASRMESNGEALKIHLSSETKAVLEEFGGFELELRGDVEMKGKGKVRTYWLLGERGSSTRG
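HEK293 cells stably expressing human Npr1 and cGMP GloSensor pGS-40F, loaded 2 h with 2% GloSensor reagent, given compound 30 min at room temperature. Luminescence read before and 20 min after 0.1 nM hNppA.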
FLuc inh – inhibitors of firefly (Photinus pyralis) luciferase | AID 1347043 | P08659 | Potency, µM (highest dose often 115 µM), hits mostly inhibitors | 76,000 compounds, 2.5% hits | purified P. pyralis luciferase, luminescence, biochemical; note: nearly all actives have a fitted effect of over 65% in size
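Luminescence read by CCD imager after adding enzyme (10nM final) to wells holding compound, titrated in qHTS. Substrates 10uM each D-luciferin and ATP; buffer 50mM Tris acetate pH 7.5, 10mM Mg acetate, Tween-20, BSA.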
3T3 cytotox – cytotoxic compounds in NIH 3T3 cells; AID 1345082; Potency, µM (doses to about 96.7 µM), for inactives: top-dose activity change, negative = cytotoxicity, most hits filed as inhibitors; 94,000 compounds, 4.3% hits; NIH 3T3 viability, CellTiter-Glo ATP luminescence, 48-72 h; note: nearly all actives have a fitted effect of over 55% in size
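NIH 3T3 cells at 400 cells/well received 23 nL of compound by pintool and were incubated 48 or 72 h at 37 °C. Viability was read as ATP-coupled CellTiter-Glo luminescence.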
SNCA viab count – reduces viability of HEK-293 SNCA reporter cells; 150,000 compounds, 0.12% hits; HEK-293-SNCA-luc viability, GF-AFC fluorescence, 24 h; Potency, µM (doses to about 57.1 µM), for inactives: top-dose activity change, negative = cytotoxicity, actives largely listed as cytotoxic; AID 1671193;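 note: 0% = DMSO-treated cells and -100% = medium-only wells without cells; nearly all actives have a fitted effect of over 30% in size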
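HEK-293-SNCA-luc cells (1500/well) plated 24 h, then exposed 24 h to a dilution series; GF-AFC added 30 min at 37C, fluorescence 405/540 nm; normalised to medium-only and DMSO wells, Hill fit.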
An asterisk follows results filed as active; i = inactive; u = inconclusive; x = not tested or not shown; ! = not confirmed by another sample; [ ] = another dose, or the depositor's remark. A selection: hits, their analogues and other compounds. The true share with any hit is near 7.4%. Unless noted, calls come from the whole dose curve; as a rule, active = well fitted curve in the direction sought with a large enough effect; inconclusive = small, poorly fitted or top-dose-only effect, or another doubt; inactive = no such curve, though single readings can be large; an effect the other way counts as inactive or inconclusive. Unless noted, % is set by controls: 0 for no effect and ±100 for the full control effect; potency is the fitted concentration of half-maximal effect.

SMILES	HEK cytotox	SNCA expr inhib	hNpr1 antagonist	FLuc inh	3T3 cytotox	SNCA viab count
COCCn1ncc(N2CCCC(CC(=O)Nc3cc(OC)ccc3OC)C2)cc1=O (stereo not given)	-2%	-3%	-9%	i	-9%	4%
CC1Oc2ccc(NC(=O)c3cccs3)cc2CN(Cc2ccccc2)C1=O (stereo not given)	25µM*	7%	-13%	i	u	11%
COc1cc(-c2ccnc3nc(Cc4ccc(F)cc4)nn23)cc(OC)c1OC	32µM*	u	-17%	i	u	u
COc1cccc(CN2Cc3nc(-c4cc5ccccc5o4)ccc3OCC2=O)c1	79µM*	1%[87.6 µM]	-15%[70.6 µM]	i	u	-7%[87.6 µM]
CC(C)CN(Cc1cccnc1)C1CN(C(=O)CC2CCCCC2)C1	u	0%	-16%	i	5.6µM*	-3%
COc1cccc(S(=O)(=O)N2CCC(Cc3nncn3C)CC2)c1	-25%	14%	-6%	i	-11%	5%
COc1cccc(CC(=O)N2CCCOCCNC(=O)CC2)c1	i	8%	0%	i	-27%	3%
O=C1COc2ccc(-c3ccncc3)nc2CN1Cc1ccccc1	u	8%[87.6 µM]	-17%[70.6 µM]	i	u	-3%[87.6 µM]
Cc1nn2c(c1-c1ccccc1N1CCCC1)N(C(=O)C1CCOCC1)CCC2	100µM*	u	-2%[70.6 µM]	i	u	2%[87.6 µM]
Cc1nc2scc(CC(=O)NCC(C)C)n2c(=O)c1-c1cc(C)n(-c2cccc(Cl)c2)n1	u	13%	7%	i	-10%	1%
COc1cc(NC(=O)CCN2CCCCCC2=O)ccc1NC(=O)C(C)(C)C	0%	3%	10%	i	-26%	10%
CC1(C)[C@H]2CC[C@@H](CNC(=O)c3ccc(Cl)cc3)[C@@H]1C2	u	u	-8%[70.6 µM]	i	40µM*	-26%[87.6 µM]
Cc1ccc(Nc2ccnc(N3CCCC(C(=O)NCc4ccccc4F)C3)n2)cc1 (stereo not given)	10µM*	u	x	x	14µM*	-24%[12.5 µM]
COc1ccc(CN[C@H]2[C@H](O)[C@H](O)C[C@@H]2c2ccc(C(F)(F)F)cc2)cc1	45µM*	-16%[87.6 µM]	-15%[70.6 µM]	i	28µM*	-7%[87.6 µM]
CC(C)CNc1ccc2c(n1)C(C)(C(=O)NCc1ccco1)CN(Cc1ccccc1)C2 (stereo not given)	50µM*	u	-17%[70.6 µM]	i	40µM*	-22%[87.6 µM]
O=C1COc2ccc(OCc3cncs3)nc2CN1Cc1ccc(F)cc1	112µM*	-23%[87.6 µM]	-23%[70.6 µM]	i	u	-6%[87.6 µM]
Cc1nccn1CCCC(=O)N1CCC2(CCC(=O)N(CC3CCCO3)C2)CC1 (stereo not given)	1%	-9%	0%	i	-9%	0%
O=C(Nc1cccc(-n2cccn2)c1)C1CCCN1C(=O)CC1CC1 (stereo not given)	-5%	-11%	4%	i	i	8%
O=C1NC(C(=O)NCC2CCCCC2)Cn2cccc21 (stereo not given)	i	15%	2%	i	2%	4%
Fc1ccc(-c2cc(-c3nc(-c4ccccc4)no3)[nH]n2)cc1	x	140%	x	x	x	-2%
O=C(c1cncc(Br)c1)N1CCC(CCOc2ccccc2F)C1 (stereo not given)	40µM*	-2%	-15%	i	u	9%
O=C1COc2ccc(Oc3ccccc3)nc2CN1CCOc1ccccc1	100µM*	-37%[87.6 µM]	u	i	u	-15%[87.6 µM]
COc1ccc(C(=O)N2CCC3(CC2)OC(=O)N(Cc2ccc(O)cc2)C3(C)c2ccccc2)cc1 (stereo not given)	u	-5%	-10%	i	u	-23%
CCCS(=O)(=O)N1CC[C@H]2NC(=O)N(c3ccc(F)cc3)C(=O)[C@H]21	-7%[172 µM]	-9%[87.6 µM]	3%[70.6 µM]	i	-7%[138 µM]	2%[87.6 µM]
COc1ccc(Nc2ccnc(N3CCCC(C(=O)N4CCN(C(C)=O)CC4)C3)n2)cc1 (stereo not given)	-14%	7%	x	x	u	-8%
SMILES	HEK cytotox	SNCA expr inhib	hNpr1 antagonist	FLuc inh	3T3 cytotox	SNCA viab count
CNC(=O)CCC1CCN(C(=O)c2ccccc2F)CC1	3%	-21%	2%	i	4%	7%
O=C(C[C@@H]1CCNC[C@@H]1Cc1cc(-c2ccc(F)cc2)on1)Nc1ccccc1	40µM*	-36%[87.6 µM]	-14%[70.6 µM]	i	35µM*	u
CN(C)c1cccc(-c2nccc3c(=O)cc(N(C)C4CCOCC4)oc23)c1	-9%[172 µM]	u	-1%[70.6 µM]	i	u	8%[87.6 µM]
c1ccc(NCC2CN(Cc3ccccn3)CC23CN(c2ccccc2)C3)cc1 (stereo not given)	79µM*	2%[87.6 µM]	-1%[70.6 µM]	i	u	-6%[87.6 µM]
COc1ccccc1CNC(=O)C1CCN(C(=O)c2ncn3c2COC(c2ccc(C)cc2)C3)CC1 (stereo not given)	-3%	10%	-1%	u	-1%	-2%
Cc1ccc(Nc2ccnc(N3CCCC3C(=O)N3CCC(c4ccccc4)CC3)n2)cc1 (stereo not given)	32µM*	u	x	x	32µM*	0%[12.5 µM]
O=C(C[C@@H]1CCNC[C@@H]1Cc1cc(COc2ccccc2)on1)NC1CCCCC1	100µM*	4%[87.6 µM]	4%[70.6 µM]	i	63µM*	2%[87.6 µM]
CCNc1cc(N2CCC(CCC(=O)NCCc3cccnc3)CC2)ncn1	u	u	-13%	i	-32%	-14%
COc1cccc(C(=O)NC2CCCN(Cc3ccc(-c4cccc(OC)c4)cc3)C2)c1 (stereo not given)	32µM*	-5%	x	x	25µM*	u
O=C(c1cccc(Cl)c1)N1CCC2(C1)C(=O)N(CCc1ccccc1)c1ccccc12 (stereo not given)	28µM*	u	u	i	40µM*!	u
Cn1c(=O)c2ccnn2c2ccc(C(=O)NCC3CCN(Cc4cccc(F)c4)CC3)cc21	79µM*	15%	2%	i	u	-11%
CS(=O)(=O)N1CCc2ccc(C(=O)Nc3ccc(F)cc3Cl)cc21	u	49%	0%	u	-6%	21%
Cc1noc([C@@H]2CC(F)(F)CN2C(=O)c2ccc(F)cn2)n1	1%	0%	9%	i	-8%	2%
CCN(CC)Cc1cnc2c(C(=O)Nc3ccc(OC)c(OC)c3)cnn2c1	-2%	32%	4%	i	i	-6%
Cc1nc2c(OCC(=O)c3ccccc3)cccn2c(=O)c1-c1cc(C)n(-c2ccc(Cl)cc2)n1	u	u	0%	28µM*	u	4%
